This passage reports cell viability results from the supplement of paper PMC10981050.

Where a name gives a salt, the structure may show the parent alone.

In the first assay the test system is MOLM14. Description: cell viability relative to vehicle control; higher = less cytotoxic. The following applies: 10 µM; SRSF2 genotype: SRSF2 wt/wt. An outline of the steps: (§1)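 Four leukaemia lines, as CRISPR-edited mutant clones and isogenic wild-type clones, were tested against Selleck bioactive, kinase and epigenetic probe libraries after removal of identity-inconsistent compounds. Cells were exposed to a single 10 µM dose for 48 h, and CellTiter-Glo luminescence was then read. Viability was calculated relative to the on-plate vehicle control.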
As for `COc1ccc(CCCOC(Cn2ccnc2)c2ccc(OC)cc2)cc1` (stereo not given), the cell viability is 4.26%. Turning to `COC(=O)N[C@H](C(=O)N1CCC[C@H]1C(=O)Nc1ccc([C@@H]2CC[C@@H](c3ccc(NC(=O)[C@@H]4CCCN4C(=O)[C@@H](NC(=O)OC)C(C)C)cc3)N2c2ccc(C(C)(C)C)cc2)cc1)C(C)C` [Ombitasvir(ABT-267)], the cell viability was found to be 92.5%.

Consider `CC1=CC(=O)c2ccccc2C1=O` [Menadione], for which the cell viability turned out to be 102%. Still for that read-out and setting: with `COc1cc(F)c(C(C)C)cc1-c1ccc(C(F)(F)F)cc1CN1C(=O)O[C@H](c2cc(C(F)(F)F)cc(C(F)(F)F)c2)[C@@H]1C` [Anacetrapib (MK-0859)] the figure was 99%; with `CN(CC(=O)N(Cc1ccc(C2CCCCC2)cc1)c1ccc(C(=O)O)cc1)S(=O)(=O)c1c(F)c(F)c(F)c(F)c1F`, 0.15%. Turning to `C#C[C@]1(O)CC[C@H]2[C@@H]3CCC4=CC(=O)CC[C@@H]4[C@H]3C(=C)C[C@@]21CC` [Etonogestrel], the cell viability was 89.9%. On the same count and under the same terms, with `O=C(N/N=C/c1ccc(O)c(O)c1)c1cc2ccccc2cc1O` [Dynasore] the figure was 94.4%; with `CC(C)Oc1ccc2c(=O)c(-c3ccccc3)coc2c1` [Ipriflavone], 113%. As to `CNC(=O)c1ccccc1Sc1ccc2c(/C=C/c3ccccn3)n[nH]c2c1` [Axitinib], the cell viability worked out at 15.3%. The same measure, in the same setting: the value for `CC1=C(C(=O)Nc2ccc3[nH]ncc3c2)C(c2ccc(F)cc2)NC(=O)N1` (stereo not given) was 91.7%.

Another assay concerns OCI-AML2. The assay is described as above. Conditions: 10 µM; SRSF2 genotype: P95H/wt. In short, it runs like this: as §1
As for `O=C(O)c1cc(=O)c2c(OCC(O)COc3cccc4oc(C(=O)O)cc(=O)c34)cccc2o1` [Disodium Cromoglycate], the cell viability worked out at 92.8%.

Consider `Nc1nc2c(ncn2[C@@H]2O[C@H](CO)[C@@H](O)[C@H]2O)c(=O)[nH]1` [Guanosine], for which the cell viability was 103%. In the case of `CN(C/C=C/C#CC(C)(C)C)Cc1cccc2ccccc12` [Terbinafine], the cell viability amounted to 105%. On the same count and under the same terms, with `NCC(=O)CCC(=O)O` [5-Aminolevulinic acid hydrochloride] the figure was 108%.

On to `CN(C)CC(c1ccc(O)cc1)C1(O)CCCCC1` (stereo not given) [Desvenlafaxine], for which the cell viability worked out at 100%. Same read-out and setting: with `COc1cc(O)c2c(=O)cc(-c3ccc(O)c(O)c3)oc2c1` [Hydroxygenkwanin] the figure was 58.3%; with `C[C@H](CC[C@@H](O[C@@H]1O[C@H](CO[C@@H]2O[C@H](CO)[C@@H](O)[C@H](O)[C@H]2O)[C@@H](O)[C@H](O)[C@H]1O[C@@H]1O[C@H](CO)[C@@H](O)[C@H](O)[C@H]1O)C(C)(C)O)[C@H]1CC[C@@]2(C)[C@@H]3CC=C4[C@@H](CC[C@H](O[C@@H]5O[C@H](CO[C@@H]6O[C@H](CO)[C@@H](O)[C@H](O)[C@H]6O)[C@@H](O)[C@H](O)[C@H]5O)C4(C)C)[C@]3(C)[C@H](O)C[C@]12C` [Mogroside V], 103%. Still for that read-out and setting: the value for `COC(=O)c1ccc2c(c1)[nH]c1ncnc(NCCCN3CCCCC3)c12` was 24.2%; that for `O=C(CSc1nc2c(c(=O)n1-c1ccccc1)SCC2)Nc1ccc(-c2ccccc2)cn1` was 93.1%; that for `COc1cc2c(cc1OC(C)C)[C@H](c1ccc(Cl)cc1)N(c1ccc(N(C)C[C@H]3CC[C@H](N4CCN(C)C(=O)C4)CC3)cc1)C(=O)C2` was 0.22%. Still for that read-out and setting: with `O=C(O)Cn1nnc(-c2cc(N3CCC(Oc4cc(F)ccc4Br)CC3)no2)n1` the figure was 101%. For `CCCCCCCCCCCCCCCC(=O)O[C@@H]1[C@@H](O)[C@@H](O)[C@@H]([C@H](NC(=O)[C@@H]2C[C@@H](CCC)CN2C)[C@H](C)Cl)O[C@@H]1SC` [Clindamycin palmitate HCl], the cell viability is 93.6%. Still for that read-out and setting: the value for `O=C(/C=C/c1ccccc1)OCc1ccccc1` [Benzyl cinnamate] was 92.1%; that for `O=S(=O)(c1ccccc1)c1cnc2c(N3CCNCC3)cccc2c1` was 101%. `CCn1cc(C(=O)O)c(=O)c2cc(F)c(N3CCNCC3)cc21` [Norfloxacin (Norxacin)]: the cell viability was determined as 97.4%. For `C[C@@H]1CC[C@@]2(OC1)O[C@H]1C[C@H]3[C@@H]4CC=C5C[C@@H](O[C@@H]6O[C@H](CO)[C@@H](O)[C@H](O)[C@H]6O[C@@H]6O[C@@H](C)[C@H](O)[C@@H](O)[C@H]6O)CC[C@]5(C)[C@H]4CC[C@]3(C)[C@@]1(O)[C@@H]2C` [Polyphyllin VI], the cell viability was found to be 0.28%. Still for that read-out and setting: the value for `Cc1ccnc(NS(=O)(=O)c2ccc(N)cc2)n1` [Sulfamerazine] was 107%; that for `COC(=O)c1ccco1` [Methyl furan-2-carboxylate] was 111%. On the same count and under the same terms, with `COc1cc2c(cc1O)C[C@H]1c3cc(O)c(OC)cc3CC[N+]1(C)C2` (stereo not given in full) [Phellodendrine chloride] the figure was 96.7%. On the same count and under the same terms, with `COc1cc2c(Nc3ccc(NC(=O)c4ccccc4)cc3)ncnc2cc1OCCCN1CCOCC1` the figure was 16.4%; with `CC(C)c1ccc(C=O)cc1` [4-Isopropylbenzaldehyde], 89.9%; with `C[C@]12CC[C@@H]3c4ccc(O)cc4CC[C@H]3[C@@H]1CC[C@@H]2O` [Estradiol], 101%. Consider `CC[C@@H](CO)NCCN[C@@H](CC)CO` [Ethambutol HCl], for which the cell viability is 104%. `O=C(O)C(Cc1c[nH]c2ccccc12)N1C(=O)c2ccccc2C1=O` (stereo not given): the cell viability came to 93.2%. Same read-out and setting: the value for `Cc1nc(-c2cn3c(n2)-c2ccc(-c4cnn(C(C)(C)C(N)=O)c4)cc2OCC3)n(C(C)C)n1` was 8.91%.

`COc1cc2nccc(Oc3ccc(NC(=O)C4(C(=O)Nc5ccc(F)cc5)CC4)cc3)c2cc1OC`: the cell viability was determined as 19.2%. Still for that read-out and setting: the value for `O=C1c2c(O)cc(O)cc2O[C@H](c2cc(O)c(O)c(O)c2)[C@H]1O` [Dihydromyricetin (Ampeloptin)] was 112%. Consider `NC(=O)/C(=C/n1cnc(-c2cc(C(F)(F)F)cc(C(F)(F)F)c2)n1)c1cncnc1`, for which the cell viability was 1.55%. On the same count and under the same terms, with `O=C(c1ccccc1)c1ccc2nc(NC(=O)c3csc(C4CCN(c5ncnc6ccsc56)CC4)n3)[nH]c2c1` the figure was 26.2%. Still for that read-out and setting: the value for `C[C@H]1C[C@H]2[C@@H]3CCC4=CC(=O)C=C[C@]4(C)[C@H]3C(=O)C[C@]2(C)[C@@]1(O)C(=O)CO` [Betapar (Meprednisone)] was 89%; that for `COc1ccc(CCCOC(Cn2ccnc2)c2ccc(OC)cc2)cc1` (stereo not given) was 14.6%; that for `COC(=O)N[C@H](C(=O)N1CCC[C@H]1C(=O)Nc1ccc([C@@H]2CC[C@@H](c3ccc(NC(=O)[C@@H]4CCCN4C(=O)[C@@H](NC(=O)OC)C(C)C)cc3)N2c2ccc(C(C)(C)C)cc2)cc1)C(C)C` [Ombitasvir(ABT-267)] was 112%. On the same count and under the same terms, the value for `CC1=CC(=O)c2ccccc2C1=O` [Menadione] was 14.8%. In the case of `COc1cc(F)c(C(C)C)cc1-c1ccc(C(F)(F)F)cc1CN1C(=O)O[C@H](c2cc(C(F)(F)F)cc(C(F)(F)F)c2)[C@@H]1C` [Anacetrapib (MK-0859)], the cell viability stood at 91.8%. Turning to `CN(CC(=O)N(Cc1ccc(C2CCCCC2)cc1)c1ccc(C(=O)O)cc1)S(=O)(=O)c1c(F)c(F)c(F)c(F)c1F`, the cell viability was 0.12%. Still for that read-out and setting: the value for `C#C[C@]1(O)CC[C@H]2[C@@H]3CCC4=CC(=O)CC[C@@H]4[C@H]3C(=C)C[C@@]21CC` [Etonogestrel] was 88%. Consider `O=C(N/N=C/c1ccc(O)c(O)c1)c1cc2ccccc2cc1O` [Dynasore], for which the cell viability was 80%.

For `CC(C)Oc1ccc2c(=O)c(-c3ccccc3)coc2c1` [Ipriflavone], the cell viability worked out at 71.6%. Same read-out and setting: the value for `CNC(=O)c1ccccc1Sc1ccc2c(/C=C/c3ccccn3)n[nH]c2c1` [Axitinib] was 36.9%; that for `CC1=C(C(=O)Nc2ccc3[nH]ncc3c2)C(c2ccc(F)cc2)NC(=O)N1` (stereo not given) was 33.7%.
